Assay results taken from PubChem BioAssay AID1159580 (chemical genetic matrix, 2015).
Among all 5,500 compounds or so, about 2,000 (36%) were called active. Not shown: some 18% with an inconclusive outcome. Cut-off read from the data, not from the text of the source: active = normalized growth mostly below about 0.91 (no sharp cut-off); inconclusive = no clear call, values can overlap the other calls; inactive = mostly above about 0.92. The list shows a part of the results.

Assay: chemical genetic growth profiling, strain panel (AID 1159580);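 note: tested at 20 µM; growth read once vehicle control cultures reached saturation at 30 °C; 1 = growth at the plate median or of vehicle wells; lower values mean less growth of the strain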
Details: growth OD

Measured: normalized growth

Cc1ccc(C(C)C)c(O)c1C(=O)O
inactive: S. cerevisiae deletion strains, locus YAL013W, strain DEP1, active compounds read low 0.993 | S. cerevisiae deletion strains, locus YBR021W, strain FUR4, active compounds read low 0.912 | S. cerevisiae deletion strains, locus YBR229C, strain ROT2, active compounds read low 0.986 | S. cerevisiae deletion strains, locus YCL029C, strain bik1, active compounds read low 0.951 | S. cerevisiae deletion strains, locus YDL035C, strain GPR1, active compounds read low 0.997 | S. cerevisiae deletion strains, locus YDL074C, strain BRE1, active compounds read low 0.998 | S. cerevisiae deletion strains, locus YDL101C, strain DUN1, active compounds read low 0.999 | S. cerevisiae deletion strains, locus YDL134C, strain PPH21, active compounds read low 0.998 | S. cerevisiae deletion strains, locus YDL192W, strain arf1, active compounds read low 0.95 | S. cerevisiae deletion strains, locus YDR101C, strain arx1, active compounds read low 0.971 | S. cerevisiae deletion strains, locus YDR162C, strain NBP2, active compounds read low 0.977 | S. cerevisiae deletion strains, locus YDR318W, strain mcm21, active compounds read low 0.96 | S. cerevisiae deletion strains, locus YDR388W, active compounds read low 0.935 | S. cerevisiae deletion strains, locus YDR502C, strain sam2, active compounds read low 0.957 | S. cerevisiae deletion strains, locus YEL061C, strain CIN8, active compounds read low 0.981 | S. cerevisiae deletion strains, locus YER110C, active compounds read low 0.959 | S. cerevisiae deletion strains, locus YER167W, strain BCK2, active compounds read low 0.973 | S. cerevisiae deletion strains, locus YGL086W, strain mad1, active compounds read low 0.975 | S. cerevisiae deletion strains, locus YGL248W, strain PDE1, active compounds read low 0.995 | S. cerevisiae deletion strains, locus YGR078C, strain PAC10, active compounds read low 1 | S. cerevisiae deletion strains, locus YGR135W, strain pre9, active compounds read low 0.975 | S. cerevisiae deletion strains, locus YGR252W, strain gcn5, active compounds read low 0.919 | S. cerevisiae deletion strains, locus YHR030C, strain SLT2, active compounds read low 0.97 | S. cerevisiae deletion strains, locus YHR079C, strain IRE1 (second series), active compounds read low 0.936 | S. cerevisiae deletion strains, locus YHR129C, strain ARP1, active compounds read low 0.965 | S. cerevisiae deletion strains, locus YHR200W, strain rpn10, active compounds read low 0.945 | S. cerevisiae deletion strains, locus YIL066C, strain RNR3, active compounds read low 1.01 | S. cerevisiae deletion strains, locus YIL073C, strain SPO22, active compounds read low 1 | S. cerevisiae deletion strains, locus YIR030C, strain dcg1, active compounds read low 0.949 | S. cerevisiae deletion strains, locus YJL095W, strain BCK1, active compounds read low 0.992 | S. cerevisiae deletion strains, locus YJL134W, strain LCB3, active compounds read low 0.955 | S. cerevisiae deletion strains, locus YJL187C, strain SWE1 (second series), active compounds read low 1.01 | S. cerevisiae deletion strains, locus YJR043C, strain POL32, active compounds read low 0.981 | S. cerevisiae deletion strains, locus YJR075W, strain HOC1, active compounds read low 0.998 | S. cerevisiae deletion strains, locus YKL009W, strain mrt4, active compounds read low 0.897 | S. cerevisiae deletion strains, locus YKL190W, strain CNB1, active compounds read low 0.987 | S. cerevisiae deletion strains, locus YKR001C, strain vps1, active compounds read low 0.917 | S. cerevisiae deletion strains, locus YLR039C, strain RIC1, active compounds read low 0.943 | S. cerevisiae deletion strains, locus YLR058C, strain SHM2, active compounds read low 0.995 | S. cerevisiae deletion strains, locus YLR262C, strain YPT6, active compounds read low 0.986 | S. cerevisiae deletion strains, locus YLR268W, strain sec22, active compounds read low 0.96 | S. cerevisiae deletion strains, locus YLR330W, strain CHS5, active compounds read low 0.947 | S. cerevisiae deletion strains, locus YLR342W, strain FKS1 (second series), active compounds read low 0.973 | S. cerevisiae deletion strains, locus YLR371W, strain rom2, active compounds read low 0.94 | S. cerevisiae deletion strains, locus YLR418C, strain cdc73, active compounds read low 0.946 | S. cerevisiae deletion strains, locus YML016C, strain PPZ1, active compounds read low 0.977 | S. cerevisiae deletion strains, locus YML032C, strain rad52, active compounds read low 0.959 | S. cerevisiae deletion strains, locus YMR078C, strain ctf18, active compounds read low 0.916 | S. cerevisiae deletion strains, locus YMR223W, strain ubp8, active compounds read low 0.972 | S. cerevisiae deletion strains, locus YMR263W, strain SAP30, active compounds read low 0.989 | S. cerevisiae deletion strains, locus YMR307W, strain GAS1, active compounds read low 0.967 | S. cerevisiae deletion strains, locus YNL067W, strain RPL9B, active compounds read low 0.997 | S. cerevisiae deletion strains, locus YNL128W, strain TEP1, active compounds read low 1.01 | S. cerevisiae deletion strains, locus YNL233W, strain BNI4, active compounds read low 0.993 | S. cerevisiae deletion strains, locus YNL307C, strain MCK1, active compounds read low 0.928 | S. cerevisiae deletion strains, locus YNR052C, strain pop2, active compounds read low 0.951 | S. cerevisiae deletion strains, locus YOL006C, strain TOP1, active compounds read low 0.977 | S. cerevisiae deletion strains, locus YOL012C, strain htz1 1.59 | S. cerevisiae deletion strains, locus YOL147C, strain pex11, active compounds read low 0.937 | S. cerevisiae deletion strains, locus YOR061W, strain CKA2, active compounds read low 0.989 | S. cerevisiae deletion strains, locus YOR069W, strain VPS5, active compounds read low 0.974 | S. cerevisiae deletion strains, locus YOR136W, strain idh2, active compounds read low 0.979 | S. cerevisiae deletion strains, locus YOR184W, strain ser1, active compounds read low 0.962 | S. cerevisiae deletion strains, locus YOR316C, strain cot1, active compounds read low 0.93 | S. cerevisiae deletion strains, locus YPL241C, strain CIN2, active compounds read low 0.971 | S. cerevisiae deletion strains, locus YPR167C, strain met16, active compounds read low 0.936 | S. cerevisiae deletion strains, strain wtn01, active compounds read low 0.955 | S. cerevisiae strains, strain wild type, active compounds read low 0.988
active: S. cerevisiae deletion strains, locus YDL185W, strain tfp1, active compounds read low 0.784 | S. cerevisiae deletion strains, locus YER155C, strain BEM2, active compounds read low 0.914 | S. cerevisiae deletion strains, locus YGL078C, strain dbp3, active compounds read low 0.859 | S. cerevisiae deletion strains, locus YHR094C, strain hxt1, active compounds read low 0.923 | S. cerevisiae deletion strains, locus YIL125W, strain kgd1, active compounds read low 0.808 | S. cerevisiae deletion strains, locus YJL168C, strain set2, active compounds read low 0.921 | S. cerevisiae deletion strains, locus YKL068W, active compounds read low 0.82 | S. cerevisiae deletion strains, locus YKL085W, strain MDH1 (second series), active compounds read low 0.83 | S. cerevisiae deletion strains, locus YKL085W, strain MDH1, active compounds read low 0.83 | S. cerevisiae deletion strains, locus YLR102C, strain apc9, active compounds read low 0.918 | S. cerevisiae deletion strains, locus YML124C, strain tub3, active compounds read low 0.929 | S. cerevisiae deletion strains, locus YNL250W, strain rad50, active compounds read low 0.848 | S. cerevisiae deletion strains, locus YNL271C, strain bni1, active compounds read low 0.831 | S. cerevisiae deletion strains, locus YNL298W, strain CLA4, active compounds read low 0.842 | S. cerevisiae deletion strains, locus YOR144C, strain elg1, active compounds read low 0.928 | S. cerevisiae deletion strains, locus YPR119W, strain clb2, active compounds read low 0.918 | S. cerevisiae deletion strains, locus YPR141C, strain kar3, active compounds read low 0.797 | S. cerevisiae deletion strains, locus YPR163C, strain tif3, active compounds read low 0.908
